Common to all, as to assay type: functional
The target in assay [1] is Solute carrier family 2, facilitated glucose transporter member 1 (Homo sapiens) (UniProt P11166). Nature of the assay: ST_JUDE_LEISH: Cytotoxicity at 2uM final concentration against transgenic Leishmania Mexicana promastigotes LmGLUT1 that are glucose transport deficient and complemented with the human glucose transporter GLUT1. Activity is measured by DNA content using SYBR green in vitro.

In assay [2] the target is Hexose transporter 1 (Plasmodium falciparum) (UniProt O97467). Kind of assay: ST_JUDE_LEISH: Cytotoxicity at 2uM final concentration against transgenic Leishmania Mexicana promastigotes LmPfHT that are glucose transport deficient and complemented with the Plasmodium falciparum hexose transporter. Activity is measured by DNA content using SYBR green in vitro.
Assay [3] has as its target Glucose transporter (Leishmania mexicana) (UniProt O61059). Kind of assay: ST_JUDE_LEISH: Cytotoxicity at 2uM final concentration against transgenic Leishmania Mexicana promastigotes LmGT2 that are glucose transport deficient and complemented with the L. Mexicana glucose transporter 2. Activity is measured by DNA content using SYBR green in vitro.

In ChEMBL document CHEMBL3433997, “St. Jude Leishmania screening dataset” (2016) one finds inhibition data, which are given here for 37 compounds.

Chain of Solute carrier family 2, facilitated glucose transporter member 1 (Homo sapiens) (P11166 whole entry): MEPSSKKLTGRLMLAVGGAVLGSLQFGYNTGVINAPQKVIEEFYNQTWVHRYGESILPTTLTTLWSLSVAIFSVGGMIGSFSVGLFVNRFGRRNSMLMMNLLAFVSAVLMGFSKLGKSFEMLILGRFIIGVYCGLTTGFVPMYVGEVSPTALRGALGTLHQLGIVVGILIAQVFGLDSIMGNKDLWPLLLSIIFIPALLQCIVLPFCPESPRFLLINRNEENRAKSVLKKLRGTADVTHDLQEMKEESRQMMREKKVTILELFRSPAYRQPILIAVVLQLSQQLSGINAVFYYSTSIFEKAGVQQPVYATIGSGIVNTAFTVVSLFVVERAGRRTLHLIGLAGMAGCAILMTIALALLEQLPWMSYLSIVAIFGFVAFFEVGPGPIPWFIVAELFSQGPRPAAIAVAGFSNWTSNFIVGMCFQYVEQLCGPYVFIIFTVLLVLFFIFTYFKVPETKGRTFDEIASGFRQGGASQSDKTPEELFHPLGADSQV

Turning to `CCn1c(Cc2ccccc2)nnc1Sc1ccc([N+](=O)[O-])c(C#N)c1`, the values for the inhibition in assay [1], in assay [2] and in assay [3] were 5.75%, 6.38% and 3.87%, respectively.
The matching figures for `CC(C)(CNCc1ccc(F)c(F)c1)c1nc(-c2ccc(Cl)c(O)c2)c(-c2ccncc2)[nH]1`: 2.43%, 0.25% and 0.94%.
The matching figures for `Cc1cccc2nc(-c3cccc(-c4cccc(C(=O)N5CCCCC5CN5CCC(O)C5)c4)c3)[nH]c12` (stereo unspecified): 0.56%, 0.67% and -1.67%.
The matching figures for `O=C(Nc1cc(F)cc(F)c1)NC1CCN(CCCCCNC(=O)C2CC2c2ccc(Cl)c(Cl)c2)CC1` (stereo unspecified): 0.3%, -0.08% and -2.77%.
Take `CN1CCCN(Cc2ccc(-c3cccc(NC(=O)c4cccc(C#N)c4)c3)cc2)CC1`: the inhibition – broadly, the change of the read-out against control, counted positive when it falls – stood at 8.55% in assay [1], 4.85% in assay [2] and 5.62% in assay [3].
The matching figures for `CCNc1cc(C)nc(Nc2ccc(NS(=O)(=O)c3ccccc3)cc2)n1`: 17.8%, 11% and 5.64%.
The matching figures for `Cn1cc(Br)c(-c2cccc(Nc3ccnc4cc(-c5nccs5)ccc34)c2)n1`: 3.67%, 2.34% and 4.06%.
The matching figures for `O=C(NC1CCN(Cc2ccc(O)cc2)CC1)c1ccc(Cl)c(Cl)c1`: 4.53%, 4.25% and -3.12%.
In the case of `CCOC(=O)NC1=NC(C)(C)N(OCc2cccc3c2ccc2ccccc23)C(NC(=O)OCC)=N1`, the values for the inhibition in assay [1], in assay [2] and in assay [3] were 10.7%, 11.1% and 10.3%, respectively.
The matching figures for `O=C(Nc1cccc(-c2nn3ccccc3c2-c2ccnc(Nc3ccc(C(=O)N4CCOCC4)cc3)n2)c1)c1c(F)cccc1F`: 23.1%, 7.72% and 2.78%.
As for `O=C(NC1CCN(c2ccnc3ccccc23)C1)c1cccc(C(F)(F)F)c1` (stereo unspecified), the inhibition in assay [1] came out at 2.99%; in assay [2] it was 1.24%; in assay [3], 1.91%.
Consider `Cc1ccccc1Oc1nc2ccccc2nc1SCC(=O)NC(C)C`, for which the results for the inhibition in assay [1], in assay [2] and in assay [3] were 2.29%, 2.25% and -1.86%, respectively.
As for `CC(C)N1CCC(N(Cc2ccc(-c3ccc(Cl)cc3)cc2)C(=O)Cn2c(CCc3cccc(F)c3F)cc(=O)c3ccccc32)CC1`, the inhibition in assay [1] was 2.59%; in assay [2], 2.15%; in assay [3] it was 1.92%.
`COc1ccc2nccc([C@@H](O)CN3CCC(NC(=O)c4ccc(Cl)c([N+](=O)[O-])c4)CC3)c2c1`: the inhibition in assay [1] stood at 13.3%; in assay [2], 8.44%; in assay [3], 0%.
The matching figures for `CS(=O)(=O)CCNCc1nc(-c2ccc3c(Nc4ccc(Oc5ccccn5)cc4)ccnc3c2)cs1`: 5.17%, 4.96% and 2.64%.
The matching figures for `COc1ccc(/N=[N+](\[O-])c2ccccc2/[N+]([O-])=N/c2ccc(OC)cc2)cc1`: 1.29%, 1.73% and 1.68%.
The matching figures for `CCOc1ccccc1C(=O)N1CCc2cc3nccc(N4CCN5CCC[C@H]5C4)c3cc21`: -0.64%, -0.67% and -0.44%.
Regarding `Cc1ccc(NC(=O)c2ccc3ncccc3c2)cc1OC1CCN(Cc2ccco2)C1` (stereo unspecified), the inhibition amounted to 0.45% in assay [1], 1.05% in assay [2] and 1.55% in assay [3].
The matching figures for `Cc1ccc(-c2nc(N3CCN(C(=O)c4ccco4)CC3)c3ccc(Cl)cc3n2)cc1`: 1.17%, 2.21% and 2.34%.
The matching figures for `O=C(Nc1cccc(CN2CCCN(Cc3ccccc3)CC2)c1)c1ccc(-c2ccccc2)cc1`: 3%, 4.14% and -0.61%.
The matching figures for `COc1cccc(CNC[C@@H](O)[C@H](Cc2ccccc2)NC(=O)c2cc(N3CCCC3=O)c3[nH]cc(C(C)C)c3c2)c1`: 1.26%, 2.02% and 2.36%.
As to `COc1cccc(-c2nn(C)c3sc(C(=O)NCCN4CCN(c5ccccc5F)CC4)cc23)c1`, the inhibition in assay [1] is -0.88%; in assay [2] it was 2.01%; in assay [3] it was 0.29%.
The matching figures for `COc1ccc2nc(C)cc(NCc3cccc4ccccc34)c2c1`: 2.2%, 3.81% and -0.28%.
Turning to `COc1ccc(Nc2nc(NCc3ccco3)c3ccccc3n2)cc1`, the inhibition came out at 25.5% in assay [1], 20% in assay [2] and 12.1% in assay [3].
The matching figures for `COc1cccc(CN2CCN(C(c3ccccc3)c3ccccc3)CC2)c1O`: 6.87%, 6.03% and 2.74%.
In the case of `O=C(CC1NC(=O)c2ccccc21)Nc1ccc(-c2cccc(-c3nc4cc(C(F)(F)F)ccc4[nH]3)c2)cc1` (stereo unspecified), the inhibition in assay [1] turned out to be 1.2%; in assay [2], 2.78%; in assay [3] it was 0.79%.
The matching figures for `OCC1CCN(Cc2ccc(-c3ccc(-c4nc5cc(F)ccc5[nH]4)cc3)cc2)CC1`: 6.63%, 4.55% and 4.78%.
The matching figures for `O=C(Nc1cccc(CN2CCCN(Cc3cccnc3)CC2)c1)c1ccc(Cl)c(Cl)c1`: 5.01%, 4.16% and 5.38%.
The matching figures for `COc1ccc2c(NN=CC=Cc3ccccc3)ccnc2c1`: 9.5%, 6.81% and 11.6%.
On to `COc1ccc(-c2nc3cccnc3n2CC(=O)Nc2cc(Cl)c(Cl)cc2Cl)c(OC)c1`, for which the inhibition in assay [1] is -3.62%; in assay [2], -1.91%; in assay [3], -2.74%.
The matching figures for `COc1ccc2nccc(NC(=O)OC3CCC(NCc4ccc5c(n4)NC(=O)CS5)CC3)c2c1` (stereo unspecified): 4.53%, 4.67% and 3.92%.
The matching figures for `CS(=O)(=O)Nc1ccc2[nH]cc(C3CCN(CC(O)C4CCN(C(=O)/C=C/c5ccc(Cl)c(Cl)c5)CC4)CC3)c2c1` (stereo unspecified): 4.85%, 2.94% and 3.3%.
As for `CCOc1cc(C)ccc1C1CCN(CCN2CCC(CNC(=O)c3ccc(-c4ccc(C(F)(F)F)cc4)cc3)CC2)CC1`, the inhibition in assay [1] came out at 0.7%; in assay [2], 2.7%; in assay [3], 1.5%.
Turning to `O=C(NCC1CC1)C1Cc2c([nH]c3ccc(Br)cc23)C2(CCN(CCc3ccccc3)CC2)N1` (stereo unspecified), the inhibition in assay [1] is 1.43%; in assay [2], -0.28%; in assay [3], 1.33%.
The matching figures for `Cc1cccc2nc(-c3cccc(-c4ccc(NC(=O)Nc5ccsc5)cc4)c3)[nH]c12`: 5%, 4.66% and 2.53%.
The matching figures for `CCN(CC)CCOc1ccc(C(O)(C#CC(O)(c2ccc(C)cc2)c2ccc(OCCN(CC)CC)cc2)c2ccc(C)cc2)cc1` (stereo unspecified): 7.79%, 8.63% and 1.02%.
Regarding `CN(C)CCNC(=O)c1ccc2c(c1)ncn2-c1cc(OCc2ccccc2C(F)(F)F)c(C(N)=O)s1.CN(C)CCNC(=O)c1ccc2ncn(-c3cc(OCc4ccccc4C(F)(F)F)c(C(N)=O)s3)c2c1`, the inhibition in assay [1] worked out at 2.32%; in assay [2], 1.7%; in assay [3] it was 1.86%.
